Measured values taken from the supplement of paper PMC4723716.
± gives the uncertainty stated by the source. Whole data set: some 9,900 compounds, median “viability index relative to DMSO control” near 1, cut for the lowest 2% near 0.85. Only a selection was taken, and the lowest values are over-represented in it overall.

Tested on: Plasmodium falciparum NF54 stage V gametocytes
Assay: viability index relative to DMSO control (fraction); higher = less gametocyte killing
Conditions: 2.5 µM, incubation time: 72 h
Method in brief: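 P. falciparum NF54 stage V gametocytes in serum-free screening medium (0.75% gametocytemia, 1.25% hematocrit, 10 µl) were incubated with compound at 2.5 µM in 1,536-well plates for 72 hr at 37°C under low oxygen. Then 3 µl of 2.5 µM MitoTracker Red CMXRos plus 0.13% saponin was added for one to two hours. One field per well was imaged, 20–70 µm2 red particles were counted, and the viability index was the count divided by the plate mean of DMSO wells.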

[1] = library set: Broad Institute DOS
[2] = library set: Broad Institute Blood Stage

Compound	viability index [1]	viability index [2]
C[C@H]1CCCCO[C@H](CN(C)C(=O)Nc2cccc3ccccc23)[C@@H](C)CN([C@@H](C)CO)C(=O)c2cc(NC(=O)CCC(F)(F)F)ccc2O1	0.993 ± 0.057	
COc1ccc2c3c([C@@H](CO)N(Cc4cc(OC)cc(OC)c4)C[C@]33CN(C3)C(=O)CN3CCOCC3)n(C)c2c1	0.879 ± 0.02	
N#C[C@H]1[C@H](c2ccccc2C2=CCCCC2)[C@H](CO)N1S(=O)(=O)c1ccccc1	1.14 ± 0.019	
O=C(C[C@@H]1C=C[C@@H](NC(=O)Nc2ccc3c(c2)OCO3)[C@@H](CO)O1)NCCCN1CCOCC1	1.02 ± 0.075	
CN(C)C(=O)c1cccc(-c2ccc3c(c2)[C@H]2[C@H](CCN2Cc2nccs2)[C@H](CO)N3)c1	0.818 ± 0.014	
COc1ccc2c3c([nH]c2c1)[C@H](CO)N(Cc1nccs1)C[C@]31CCN(Cc2cccnc2)CC1	0.946 ± 0.081	
COCC(=O)N1CC(=O)N2[C@H](CO)[C@@H](c3ccc(-c4ccccc4F)cc3)[C@@H]2C1	1.07 ± 0.083	
C[C@@H]1CN([C@H](C)CO)C(=O)c2cccc(NC(=O)NC3CCCCC3)c2O[C@H]1CN(C)Cc1ccc(C(F)(F)F)cc1	1.01 ± 0.083	
COc1ccc(C#Cc2ccc3c(c2)O[C@@H](CN(C)C(=O)Nc2cccc(OC)c2)[C@@H](C)CN([C@@H](C)CO)S3(=O)=O)cc1		0.612 ± 0.071
O=C(Cc1cccnc1)N1CC(=O)N2[C@H](CO)[C@@H](c3ccc(C#CC4CCCCC4)cc3)[C@H]2C1	1.04 ± 0.06	
CC(C)(C)S(=O)N1Cc2cc(C(=O)NCc3ccc4c(c3)OCO4)nc(-c3cccc(-c4cccc(F)c4)c3)c2[C@@H]1CCO (some centres undefined)	1.04 ± 0.015	
O=C(C1CCC1)N1CC(=O)N2[C@H](C1)[C@H](c1ccc(Br)cc1)[C@@H]2CO	1.02 ± 0.0049	
O=C(C[C@H]1C=C[C@@H](NC(=O)c2ccncc2)[C@@H](CO)O1)NCC1CC1	1.08 ± 0.03	
CCC(=O)N1[C@H](CO)[C@H]2c3ccccc3N(S(=O)(=O)c3ccc(F)cc3)C[C@H]21	0.958 ± 0.067	
CC(C)NC(=O)Nc1cccc2c1O[C@H](CN(C)C(=O)Nc1ccccc1)[C@H](C)CN([C@H](C)CO)C2=O	1.03 ± 0.09	
COc1ccccc1C#Cc1ccc([C@@H]2[C@@H](C#N)N(C(=O)C3CCC3)[C@@H]2CO)cc1	1.15 ± 0.082	
O=C(NC[C@@H]1[C@@H](c2ccccc2)[C@H](CO)N1Cc1ccccn1)C1CCCC1	1.05 ± 0.068	
O=C(Nc1ccc(F)cc1)N1CC(=O)N2[C@H](C1)[C@H](c1ccc(C#Cc3cccnc3)cc1)[C@@H]2CO	1.08 ± 0.07	
CN1CCN(C(=O)C[C@H]2CC[C@@H]3[C@H](COC[C@H](O)CN3Cc3cccc(-c4ccncc4)c3)O2)CC1	1.08 ± 0.028	
O=C(c1ccccc1F)N1CC(=O)N2[C@H](C1)[C@@H](c1ccc(-c3ccc(F)cc3)cc1)[C@@H]2CO		0.86 ± 0.04
Cc1noc(C)c1NC(=O)N(C)C[C@@H]1Oc2cc(C#CCN(C)C)ccc2S(=O)(=O)N([C@@H](C)CO)C[C@H]1C	0.947 ± 0.18	
C[C@H](CO)N1C[C@H](C)[C@H](CN(C)CC2CC2)Oc2ccc(NC(=O)CCC(F)(F)F)cc2CC1=O	0.953 ± 0.022	
COc1ccc2c3c([C@@H](CO)NC[C@]33CN(Cc4ccc(cc4)-c4ccccn4)C3)n(C)c2c1	0.997 ± 0.019	
COCC(=O)Nc1ccc2c(c1)[C@@H]1C[C@@H](CC(=O)NCc3ccc4c(c3)OCO4)O[C@@H](CO)[C@@H]1O2	1.01 ± 0.047	
CN1C[C@H]2[C@@H](c3ccccc31)[C@H](CO)N2Cc1ccccc1Cl	1.03 ± 0.064	

Compound	viability index [1]	viability index [2]
O=C(C[C@H]1CC[C@H]2[C@@H](COC[C@@H](O)CN2Cc2nccs2)O1)NCc1ccccc1Cl	1.1 ± 0.03	
O=C(C[C@@H]1CC[C@H](NC(=O)C2CC2)[C@H](CO)O1)Nc1ccccc1	0.916 ± 0.036	
C[C@H](CO)N1C[C@H](C)[C@H](CN(C)Cc2cccc3c2OCCCO3)OCc2ccccc2-c2ccccc2C1=O	1.04 ± 0.039	
Cc1ccc(S(=O)(=O)N2CC[C@@H]3[C@H](CO)Nc4ccc(-c5cccc(C(=O)N(C)C)c5)cc4[C@@H]32)cc1	0.77 ± 0.034	
C[C@H]1CN([C@@H](C)CO)C(=O)c2cc(-c3cccc(C#N)c3)cnc2O[C@@H]1CN(C)C(=O)C1CCOCC1	1.04 ± 0.025	
CN1C(=O)c2cc(NC(=O)Nc3ccc(Cl)cc3)ccc2OC[C@@H]2O[C@@H](CC(=O)NCCN3CCCCC3)CC[C@H]21	0.838 ± 0.04	
O=C(C[C@H]1C[C@H]2c3cc(NS(=O)(=O)c4ccc(F)cc4)ccc3O[C@H]2[C@H](CO)O1)N1CCc2ccccc2C1	0.861 ± 0.059	
Cc1noc(C)c1S(=O)(=O)N(C)C[C@@H]1OCc2cn(nn2)CCCC(=O)N([C@@H](C)CO)C[C@H]1C	1.03 ± 0.014	
CCCNC(=O)N1CC(=O)N2[C@H](CO)[C@@H](c3ccc(C#Cc4cccc(OC)c4)cc3)[C@H]2C1	0.936 ± 0.075	
COc1ccc2c3c([nH]c2c1)[C@H](CO)N(C[C@]31CCN(CC1)C(=O)Nc1ccccc1)S(C)(=O)=O	0.121 ± 0.0032	
CCc1cnc(N2[C@H](C#N)[C@H](c3ccc(C#Cc4ccccc4F)cc3)[C@H]2CO)s1	0.8872 ± 0.0045	
O=C(C[C@@H]1CC[C@@H]2[C@H](COC[C@H](O)CN2C(=O)c2cc(Cl)cc(Cl)c2)O1)N1CCc2ccccc2C1	1.032 ± 0.0059	
COc1ccc(NC(=O)N2CC[C@@]3(CC2)CN([C@H](CO)c2c3c3ccc(OC)cc3n2C)C(=O)C2CCC2)cc1	0.785 ± 0.057	
COc1ccc2c3c([C@H](CO)NC[C@]33CN(Cc4ccc(F)cc4)C3)n(C)c2c1	0.841 ± 0.014	
CC(C)C#Cc1ccc([C@@H]2[C@@H](CO)N3C(=O)CN(C(=O)Cc4ccccc4)C[C@@H]23)cc1	1.07 ± 0.047	
Cc1noc(C)c1S(=O)(=O)Nc1ccc2c(c1)CC(=O)N([C@H](C)CO)C[C@H](C)[C@H](CN(C)Cc1ccc(Oc3ccccc3)cc1)O2	0.981 ± 0.01	
O=C(c1ccccc1)N1CC(=O)N2[C@H](C1)[C@@H](c1ccc(-c3ccccc3)cc1)[C@@H]2CO	0.829 ± 0.051	
CCCC#Cc1cnc2c(c1)C(=O)N([C@H](C)CO)C[C@@H](C)[C@H](CN(C)C(=O)Nc1cc(F)ccc1F)O2	0.822 ± 0.058	
OC[C@H]1[C@@H](c2ccc(C#Cc3ccccc3F)cc2)[C@H]2CN(CC3CCOCC3)CCCCN21	0.938 ± 0.011	
O=C(C[C@H]1C[C@H]2c3cc(NC(=O)C4CCOCC4)ccc3O[C@H]2[C@H](CO)O1)NCc1cccnc1	1.086 ± 0.0019	
COc1ccc2c3c([C@@H](CO)N(Cc4ccccc4Cl)C[C@]33CCN(CC3)C(=O)CC3CC3)n(C)c2c1	0.939 ± 0.025	
C[C@@H]1CN([C@@H](C)CO)C(=O)CCCn2nncc2CO[C@H]1CN(C)S(=O)(=O)c1cn(C)cn1	1.07 ± 0.065	
Cc1ccc(S(=O)(=O)Nc2ccc3c(c2)CC(=O)N([C@H](C)CO)C[C@@H](C)[C@@H](CN(C)S(=O)(=O)c2ccccc2)O3)cc1	0.949 ± 0.021	
C[C@@H]1CN([C@H](C)CO)C(=O)c2cccc(NS(C)(=O)=O)c2O[C@@H]1CN(C)Cc1ccc(-c2ccccc2)cc1	1.02 ± 0.028	
C[C@H](CO)N1C[C@H](C)[C@H](CN(C)C(=O)Nc2ccc(C(F)(F)F)cc2)Oc2ccc(NS(=O)(=O)c3ccc(Cl)cc3)cc2CC1=O	1.009 ± 0.0083	

Compound	viability index [1]	viability index [2]
C[C@@H]1CN([C@@H](C)CO)C(=O)c2cc(NC(=O)C3CCCCC3)ccc2O[C@@H](C)CCCCO[C@@H]1CN(C)C(=O)CCC(F)(F)F	1.05 ± 0.025	
Cc1cccc(S(=O)(=O)N2C[C@H]3[C@@H](c4ccccc42)[C@H](CO)N3Cc2ccc3c(c2)OCO3)c1	1.01 ± 0.012	
CC(=O)N1C[C@@H]2N[C@H](C1)[C@H]2c1ccc(-c2ccccc2)cc1	1.11 ± 0.016	
COCC(=O)N1CC[C@@]2(CC1)CN([C@@H](CO)c1c2c2ccc(OC)cc2n1C)C(=O)c1ccccn1	1.02 ± 0.1	
COc1ccc2c3c([nH]c2c1)[C@H](CO)N(C[C@]31CCN(CC1)C(=O)Nc1ccc(F)cc1F)C(C)=O	0.748 ± 0.035	
CO[C@H](CN(C)S(=O)(=O)c1ccc(C)cc1)[C@H](C)CN(C(=O)Nc1ccccc1F)[C@@H](C)CO	0.986 ± 0.025	
CC(C)CC#Cc1ccc([C@@H]2[C@H]3CN(C(=O)Nc4ccccc4)CCCCN3[C@H]2CO)cc1	0.542 ± 0.086	
O=C(Nc1ccc(C(F)(F)F)cc1)N[C@@H]1C=C[C@@H](CC(=O)N2CCCCC2)O[C@H]1CO	1.111 ± 0.008	
C/C=C/c1ccc([C@H]2[C@H]3CN(S(=O)(=O)c4ccccc4)CC(=O)N3[C@H]2CO)cc1	1.03 ± 0.034	
COc1ccc2c3c([C@H](CO)N(CC4CCOCC4)C[C@]33CN(Cc4nccs4)C3)n(C)c2c1	1.08 ± 0.019	
COc1cccc(C#Cc2ccc([C@H]3[C@@H](CO)N4C(=O)CN(C(=O)Cc5ccccc5)C[C@H]34)cc2)c1		0.778 ± 0.047
C[C@H](CO)N1C[C@H](C)[C@H](CN(C)C(=O)NC2CCCCC2)Oc2ccc(N(C)C)cc2CC1=O	1.13 ± 0.1	
C[C@H](CO)N1C[C@H](C)[C@H](CN(C)C(=O)Nc2ccccc2C(F)(F)F)OCc2cnnn2CCCC1=O	1.03 ± 0.014	
CCCNC(=O)N1C[C@@H](O)COC[C@H]2O[C@@H](CC(=O)OC)CC[C@@H]21	1.14 ± 0.053	
CCCC#Cc1ccc2c(c1)[C@@H]1[C@@H](CCN1S(=O)(=O)c1cccc(F)c1)[C@@H](CO)N2C	1.12 ± 0.051	
Cc1ccc(S(=O)(=O)Nc2ccc3c(c2)C(=O)N([C@H](C)CO)C[C@H](C)[C@H](CN(C)S(=O)(=O)c2cccs2)OCCCC[C@H](C)O3)cc1	1.07 ± 0.14	
C[C@H]1CN([C@@H](C)CO)C(=O)c2c(c3ccccc3n2C)-c2ccccc2CO[C@H]1CN(C)Cc1cccc(C(F)(F)F)c1	0.952 ± 0.02	
C[C@@H]1CN([C@@H](C)CO)C(=O)c2ccccc2-c2ccccc2CO[C@@H]1CN(C)Cc1cccnc1	1.049 ± 0.005	
COCC#Cc1ccc([C@@H]2[C@@H](CO)N3CCCCN(Cc4cccnc4)C[C@@H]23)cc1	1.06 ± 0.14	
O=C(C[C@@H]1C[C@H]2c3cc(NS(=O)(=O)c4ccccc4)ccc3O[C@H]2[C@@H](CO)O1)N1CCOCC1	1.05 ± 0.026	
O=S(=O)(c1ccccc1)N1CCCCN2[C@@H](CO)[C@@H](c3ccc(C#CC4CCCC4)cc3)[C@@H]2C1	0.8429 ± 0.006	
Cc1ccc(S(=O)(=O)Nc2ccc3c(c2)C(=O)N([C@@H](C)CO)C[C@@H](C)[C@H](CN(C)S(=O)(=O)c2cccs2)OCCCC[C@@H](C)O3)cc1	1.13 ± 0.086	
COc1ccc2c3c([C@@H](CO)N(C)C[C@]33CCN(CC3)C(=O)CN3CCOCC3)n(C)c2c1	0.9699 ± 0.0061	
C[C@@H]1CN([C@@H](C)CO)C(=O)c2cccc(NC(=O)c3ccc(-c4nccs4)cc3)c2O[C@H]1CN(C)C(=O)Nc1ccc(C(F)(F)F)cc1	1.011 ± 0.0069	
